Data from the supplement of paper PMC8007513.
Where a name gives a salt, the structure may show the parent alone. ± gives the standard error. The campaign covered roughly 1,300 compounds. About 130 (10%) showed an effect of 50% or more. The entries come from a sample that favours strong results as a whole.

System: Trichoderma virens ATCC 9645
Test: growth yield (OD600) with compound + IPBC relative to untreated control; higher = less growth inhibition
Details: compound concentration: 100 uM, IPBC concentration: 200 ng/ml
Outline: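 A biocide at 200 ng ml^−1 was co-applied to some wells, and library compounds were present in all test wells at 100 μM final. The wells held 100 μl of Trichoderma virens ATCC 9645 spores at 15,000 spores ml^−1 in potato dextrose broth, grown at 30 °C in 96-well plates, with OD600 read at 40 h and 72 h. Results are relative growth against the control without either agent, averaged across duplicate screens.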

## CC1CCc2cc(F)cc3c(=O)c(C(=O)O)cn1c23 (stereo not drawn) [Flumequine] + CCCCNC(=O)OCC#CI [3-iodo-2-propynyl butylcarbamate (IPBC)]
40 h
  growth yield: 78.63 ± 0.16%
72 h
  growth yield: 97.12 ± 0.84%

## C[C@]12CC[C@H]3C(=CCc4cc(O)ccc43)[C@@H]1CCC2=O [Equilin] + CCCCNC(=O)OCC#CI [3-iodo-2-propynyl butylcarbamate (IPBC)]
40 h
  growth yield: 82.4 ± 17%
72 h
  growth yield: 86.8 ± 9%

## CN1CCN(C(c2ccccc2)c2ccccc2)CC1 [Cyclizine hydrochloride] + CCCCNC(=O)OCC#CI [3-iodo-2-propynyl butylcarbamate (IPBC)]
40 h
  growth yield: 82.6 ± 1.3%
72 h
  growth yield: 87.6 ± 2%

## CC(=O)NC1CCSC1=O (racemic) [N-Acetyl-DL-homocysteine Thiolactone] + CCCCNC(=O)OCC#CI [3-iodo-2-propynyl butylcarbamate (IPBC)]
40 h
  growth yield: 95.8 ± 7.8%
72 h
  growth yield: 96.3 ± 7.8%

## C[C@@H]1C[C@@H]([C@H](O)CC2CC(=O)NC(=O)C2)C(=O)[C@@H](C)C1 [Cycloheximide] + CCCCNC(=O)OCC#CI [3-iodo-2-propynyl butylcarbamate (IPBC)]
40 h
  growth yield: 34.3 ± 2.9%
72 h
  growth yield: 85.7 ± 3.2%

## Fc1ccc(C(c2ccc(F)cc2)N2CCN(C/C=C/c3ccccc3)CC2)cc1 [Flunarizine dihydrochloride] + CCCCNC(=O)OCC#CI [3-iodo-2-propynyl butylcarbamate (IPBC)]
40 h
  growth yield: 3.81 ± 0.32%
72 h
  growth yield: 3.78 ± 0.42%

## CCC(=O)O[C@]1(C(=O)CCl)[C@@H](C)C[C@H]2[C@@H]3CCC4=CC(=O)C=C[C@]4(C)[C@@]3(F)[C@@H](O)C[C@@]21C [Clobetasol propionate] + CCCCNC(=O)OCC#CI [3-iodo-2-propynyl butylcarbamate (IPBC)]
40 h
  growth yield: 109 ± 7.2%
72 h
  growth yield: 106 ± 4.7%

## Cc1ccnc(NS(=O)(=O)c2ccc(N)cc2)n1 [Sulfamerazine] + CCCCNC(=O)OCC#CI [3-iodo-2-propynyl butylcarbamate (IPBC)]
40 h
  growth yield: 88.2 ± 6.2%
72 h
  growth yield: 90.9 ± 4.7%

## Cn1ccnc1S [Methimazole] + CCCCNC(=O)OCC#CI [3-iodo-2-propynyl butylcarbamate (IPBC)]
40 h
  growth yield: 120 ± 16%
72 h
  growth yield: 111 ± 12%

## CC(C)[C@H](N)C(=O)OCCOCn1cnc2c(=O)nc(N)[nH]c21 [Valacyclovir hydrochloride] + CCCCNC(=O)OCC#CI [3-iodo-2-propynyl butylcarbamate (IPBC)]
40 h
  growth yield: 86.7 ± 3.2%
72 h
  growth yield: 96.4 ± 2.6%

## CN1[C@@H]2C[C@@H](OC(=O)[C@H](CO)c3ccccc3)C[C@H]1[C@@H]1O[C@@H]12 [Scopolamine hydrochloride] + CCCCNC(=O)OCC#CI [3-iodo-2-propynyl butylcarbamate (IPBC)]
40 h
  growth yield: 94.4 ± 7.9%
72 h
  growth yield: 94.1 ± 3.5%

## Nc1cc(-c2ccncc2)c[nH]c1=O [Amrinone] + CCCCNC(=O)OCC#CI [3-iodo-2-propynyl butylcarbamate (IPBC)]
40 h
  growth yield: 106%
72 h
  growth yield: 41.3%

## Nc1nc(=S)c2ncn([C@@H]3O[C@H](CO)[C@@H](O)[C@H]3O)c2[nH]1 [Thioguanosine] + CCCCNC(=O)OCC#CI [3-iodo-2-propynyl butylcarbamate (IPBC)]
40 h
  growth yield: 46.1 ± 0.64%
72 h
  growth yield: 88.3 ± 2.3%

## O=C(Nc1ccc([N+](=O)[O-])cc1Cl)c1cc(Cl)ccc1O [Niclosamide] + CCCCNC(=O)OCC#CI [3-iodo-2-propynyl butylcarbamate (IPBC)]
40 h
  growth yield: 83.7 ± 2.4%
72 h
  growth yield: 90.4 ± 2.5%

## Cc1[nH]c(=O)c(C#N)cc1-c1ccncc1 [Milrinone] + CCCCNC(=O)OCC#CI [3-iodo-2-propynyl butylcarbamate (IPBC)]
40 h
  growth yield: 89.11 ± 0.48%
72 h
  growth yield: 92.9 ± 1.9%

## O=C(O)COCCN1CCN(C(c2ccccc2)c2ccc(Cl)cc2)CC1 (stereo not drawn) [Cetirizine dihydrochloride] + CCCCNC(=O)OCC#CI [3-iodo-2-propynyl butylcarbamate (IPBC)]
40 h
  growth yield: 88.5 ± 6.8%
72 h
  growth yield: 93.8 ± 3.8%

## Nc1nc(F)nc2c1ncn2[C@@H]1O[C@H](CO)[C@@H](O)[C@@H]1O [Fludarabine] + CCCCNC(=O)OCC#CI [3-iodo-2-propynyl butylcarbamate (IPBC)]
40 h
  growth yield: 85.3 ± 2.4%
72 h
  growth yield: 86.6 ± 1.1%

## CC(C(=O)O)c1ccc(-c2ccccc2)c(F)c1 (stereo not drawn) [Flurbiprofen] + CCCCNC(=O)OCC#CI [3-iodo-2-propynyl butylcarbamate (IPBC)]
40 h
  growth yield: 43.4 ± 3.3%
72 h
  growth yield: 76.9 ± 2%

## Nc1ncnc2c1ncn2[C@@H]1O[C@H](CO)[C@@H](O)[C@@H]1O [Vidarabine] + CCCCNC(=O)OCC#CI [3-iodo-2-propynyl butylcarbamate (IPBC)]
40 h
  growth yield: 121 ± 11%
72 h
  growth yield: 109 ± 7.3%

## CN1C(=O)CCS(=O)(=O)C1c1ccc(Cl)cc1 (stereo not drawn) [Chlormezanone] + CCCCNC(=O)OCC#CI [3-iodo-2-propynyl butylcarbamate (IPBC)]
40 h
  growth yield: 86.7 ± 3.2%
72 h
  growth yield: 92.5 ± 1.7%

## CC(NCCC(c1ccccc1)c1ccccc1)c1ccccc1 (stereo not drawn) [Fendiline hydrochloride] + CCCCNC(=O)OCC#CI [3-iodo-2-propynyl butylcarbamate (IPBC)]
40 h
  growth yield: 70.37 ± 0.16%
72 h
  growth yield: 93.7 ± 1.4%

## CC(C(=O)O)c1cccc(Oc2ccccc2)c1 (stereo not drawn) [Fenoprofen calcium salt dihydrate] + CCCCNC(=O)OCC#CI [3-iodo-2-propynyl butylcarbamate (IPBC)]
40 h
  growth yield: 73.9 ± 12%
72 h
  growth yield: 84 ± 9.1%

## NC(CO)C(=O)NNCc1ccc(O)c(O)c1O (stereo not drawn) [Benserazide hydrochloride] + CCCCNC(=O)OCC#CI [3-iodo-2-propynyl butylcarbamate (IPBC)]
40 h
  growth yield: 63.9 ± 0.64%
72 h
  growth yield: 75.2 ± 0.52%

## CN(C)CCCO[C@@H]1[C@H]2OC(C)(C)O[C@H]2O[C@@H]1[C@H](O)CO [Amiprilose hydrochloride] + CCCCNC(=O)OCC#CI [3-iodo-2-propynyl butylcarbamate (IPBC)]
40 h
  growth yield: 89.4 ± 4.9%
72 h
  growth yield: 93.3 ± 4.6%

## CCc1cc(C(N)=S)ccn1 [Ethionamide] + CCCCNC(=O)OCC#CI [3-iodo-2-propynyl butylcarbamate (IPBC)]
40 h
  growth yield: 82 ± 2.5%
72 h
  growth yield: 90.61 ± 0.63%

## COc1ccc(CN2CCN(C(c3ccc(F)cc3)c3ccc(F)cc3)CC2)c(OC)c1OC [Lomerizine hydrochloride] + CCCCNC(=O)OCC#CI [3-iodo-2-propynyl butylcarbamate (IPBC)]
40 h
  growth yield: 71.8 ± 5.7%
72 h
  growth yield: 97.4 ± 4.9%

## OCCOCCN1CCN(C(c2ccccc2)c2ccc(Cl)cc2)CC1 (stereo not drawn) [Hydroxyzine dihydrochloride] + CCCCNC(=O)OCC#CI [3-iodo-2-propynyl butylcarbamate (IPBC)]
40 h
  growth yield: 76.08 ± 0.16%
72 h
  growth yield: 95.9 ± 2.5%

## CCCNC(C)C(=O)Nc1ccccc1C (stereo not drawn) [Prilocaine hydrochloride] + CCCCNC(=O)OCC#CI [3-iodo-2-propynyl butylcarbamate (IPBC)]
40 h
  growth yield: 86.4%
72 h
  growth yield: 95.54 ± 0.52%

## CC(C)(C)C(=O)OCOC(=O)[C@@H]1N2C(=O)[C@@H](/N=C/N3CCCCCC3)[C@H]2SC1(C)C [Pivmecillinam hydrochloride] + CCCCNC(=O)OCC#CI [3-iodo-2-propynyl butylcarbamate (IPBC)]
40 h
  growth yield: 57.8 ± 4.5%
72 h
  growth yield: 77.2 ± 3.1%

## CN[C@@H]1[C@H](O)[C@H](NC)[C@H]2O[C@@]3(O)C(=O)C[C@@H](C)O[C@H]3O[C@@H]2[C@H]1O [Spectinomycin dihydrochloride] + CCCCNC(=O)OCC#CI [3-iodo-2-propynyl butylcarbamate (IPBC)]
40 h
  growth yield: 104 ± 13%
72 h
  growth yield: 103 ± 8%

## C=CC[N@@+]12CC[C@@]34c5ccccc5N5/C=C6/[C@H]7C[C@H]8[C@@]9(CC[N@@+]8(CC=C)C/C7=C/CO)c7ccccc7N(/C=C(/[C@@H](C[C@@H]31)/C(=C\CO)C2)[C@H]54)[C@@H]69 [Alcuronium chloride] + CCCCNC(=O)OCC#CI [3-iodo-2-propynyl butylcarbamate (IPBC)]
40 h
  growth yield: 6.83 ± 0.16%
72 h
  growth yield: 35.4 ± 3.4%

## CC(C)NC[C@H](O)COc1ccc(CC(N)=O)cc1 [(S)-(-)-Atenolol] + CCCCNC(=O)OCC#CI [3-iodo-2-propynyl butylcarbamate (IPBC)]
40 h
  growth yield: 82.8 ± 1.8%
72 h
  growth yield: 88.2 ± 0.1%

## Cc1cnc(C(=O)O)c[n+]1[O-] [Acipimox] + CCCCNC(=O)OCC#CI [3-iodo-2-propynyl butylcarbamate (IPBC)]
40 h
  growth yield: 85.3 ± 0.48%
72 h
  growth yield: 90.72 ± 0.1%

## CC(C(=O)O)c1cccc(C(=O)c2ccccc2)c1 (stereo not drawn) [Ketoprofen] + CCCCNC(=O)OCC#CI [3-iodo-2-propynyl butylcarbamate (IPBC)]
40 h
  growth yield: 74 ± 0.95%
72 h
  growth yield: 86.4 ± 1.5%

## COC(=O)[C@H]1[C@H]2C[C@@H]3c4[nH]c5cc(OC)ccc5c4CCN3C[C@H]2C[C@@H](OC(=O)c2cc(OC)c(OC)c(OC)c2)[C@@H]1OC [Reserpine] + CCCCNC(=O)OCC#CI [3-iodo-2-propynyl butylcarbamate (IPBC)]
40 h
  growth yield: 102 ± 3.2%
72 h
  growth yield: 104 ± 2%

## C(=C\c1ccccc1)/CN1CCN(C(c2ccccc2)c2ccccc2)CC1 [Cinnarizine] + CCCCNC(=O)OCC#CI [3-iodo-2-propynyl butylcarbamate (IPBC)]
40 h
  growth yield: 34.9 ± 5.1%
72 h
  growth yield: 93.1 ± 4%

## C[C@H]1NC(=O)NC1=O [Methylhydantoin-5-(D)] + CCCCNC(=O)OCC#CI [3-iodo-2-propynyl butylcarbamate (IPBC)]
40 h
  growth yield: 97.4 ± 14%
72 h
  growth yield: 95.4 ± 8.4%

## CNCCC(Oc1ccc(C(F)(F)F)cc1)c1ccccc1 (stereo not drawn) [Fluoxetine hydrochloride] + CCCCNC(=O)OCC#CI [3-iodo-2-propynyl butylcarbamate (IPBC)]
40 h
  growth yield: 71.8 ± 4.8%
72 h
  growth yield: 96.9 ± 2.9%

## CC1=C(C(=O)O)N2C(=O)[C@@H](NC(=O)[C@H](N)c3ccc(O)cc3)[C@H]2SC1 [Cefadroxil] + CCCCNC(=O)OCC#CI [3-iodo-2-propynyl butylcarbamate (IPBC)]
40 h
  growth yield: 81.5 ± 1.8%
72 h
  growth yield: 88.5 ± 1.5%
